The source of these data is PubChem BioAssay (Tox21).

Where “and” joins values, the source holds several entries; their conditions need not be identical. Equal entries are not always repeated. Inconclusive results are not listed. Some structures have more than one record in an assay (separate samples or runs), and their calls can disagree. Calls of active or inactive are those of the source. Unless noted, calls come from the whole dose curve; as a rule, active = well fitted curve in the direction sought with a large enough effect in the repeat runs; inconclusive = weak or mixed curves; inactive = no such curve, though single readings can be large; an effect the other way counts as inactive or inconclusive.

The nature of assay [1]: qHTS assay to identify small molecule agonists of H2AX (AID 1224845; active = well fitted activation curve with a large enough effect in the signal ratio in the repeat runs, not every such curve was filed as active; the % refers to the signal ratio; note: potency is the fitted concentration of half-maximal effect). The essentials: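 Wild-type CHO-K1 cells, plated overnight, exposed 3hr at 37C to 15 concentrations (0.76% DMSO final). Lysed, then HTRF anti-pH2AX (S139) cryptate and anti-H2AX-d2 antibodies, 24 hr room temperature; 665/620 nm emission read.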
For orientation: qHTS replaces the single test concentration by a dilution series.

Assay [2] can be described thus: qHTS assay to identify small molecule agonists of H2AX - cell viability counter screen (AID 1224847; calls by dose curve; note: nearly all actives have a fitted effect of over 30% in size; note: potency is the fitted concentration of half-maximal effect). Put shortly: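 Cytotoxicity counter screen in wild-type CHO-K1 cells: a 3 hr compound treatment at 37C across 15 concentrations, followed by CellTiter-Glo luminescence to gauge viable cells.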
Assay [3] is described as follows: qHTS assay to identify small molecule antagonists of the estrogen related receptor (ERR) signaling pathway from Tox21 library (AID 1224848). Note: nearly all actives have a fitted effect of over 50% in size. Note: potency is the fitted concentration of half-maximal effect. The essentials:
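Compounds dissolved in DMSO are pin-transferred onto ERR reporter cells (2,000 per well) that have settled for 6 h at 37 C. Plates then incubate 18 h at 37 C before ONE-Glo luciferase reagent and a luminescence read 30 min later.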

Assay [4] in a line: qHTS assay to identify small molecule agonists of the estrogen related receptor (ERR) signaling pathway from Tox21 library (AID 1224849; calls by dose curve; note: nearly all actives have a fitted effect of over 15% in size). The settings on record: ERR reporter cell line, ONE-Glo luciferase, 18 h. Put shortly:
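Tox21 compounds tested for ERR agonism in an NTP reporter cell line: 18 h treatment at 37 C, then ONE-Glo luminescence.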

A short description of assay [5]: qHTS RealTime-Glo MT Cell Viability Assay in HEK293 cells - 32 hour (AID 1224868). Note: nearly all actives have a fitted effect of over 50% in size. Note: potency is the fitted concentration of half-maximal effect. Put shortly: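 Reads taken at 0, 8, 16, 24, 32 and 40 h from the same wells. HEK293 cells (600/well) carried RealTime-Glo reagents from seeding, with compound added after a 5 h settle at 37 C.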
Assay [6] in a line: A CellTox Green Cytotoxicity Assay to monitor cytotoxicity in HEK293 cells - 0 hour (AID 1224869). Note: nearly all actives have a fitted effect of over 50% in size. Note: potency is the fitted concentration of half-maximal effect. Put shortly: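 Tox21 screen in HEK293: membrane-impermeant cyanine dye fluoresces on binding dead-cell DNA; compound pinned 5 h post-seeding, plates held at 37 C, signal read repeatedly through 40 h.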
A short description of assay [7]: qHTS RealTime-Glo MT Cell Viability Assay in HepG2 cells - 40 hour (AID 1224870). Note: nearly all actives have a fitted effect of over 50% in size. Note: potency is the fitted concentration of half-maximal effect. The essentials:
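HepG2 cells (600/well) mixed with RealTime-Glo MT reagent, settled 5 h at 37 C/5% CO2 before compound addition. Nonlytic NanoLuc luminescence from viable-cell prosubstrate reduction read repeatedly during 40 h treatment at 37 C.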

The nature of assay [8]: qHTS RealTime-Glo MT Cell Viability Assay in HepG2 cells - 24 hour (AID 1224867). Note: nearly all actives have a fitted effect of over 50% in size. Note: potency is the fitted concentration of half-maximal effect. The essentials: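 HepG2 suspension premixed with RealTime-Glo reagents is plated at 600 cells per well and left 5 h at 37 C/5% CO2. Compounds in DMSO then go in, and bioluminescence reflecting viable cell number is recorded over 40 h.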
The nature of assay [9]: qHTS assay to identify small molecule agonists of the hypoxia (HIF-1) signaling pathway (AID 1224846; active = well fitted activation curve with a large enough effect in the signal ratio in the repeat runs, not every such curve was filed as active; the % refers to the signal ratio; note: potency is the fitted concentration of half-maximal effect). Put shortly:
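Reporter induction in HRE-bla ME-180 cells is taken as agonism: cells sit 5 hrs after plating, receive compounds or DMSO only, incubate 17 hrs at 37C under 5% CO2, and are loaded with CCF4-AM for beta-lactamase FRET measurement.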

The mark [10] stands for this setting: at 92.4 µM (top of the series) unless noted.
% is set by controls: 0 for no effect and ±100 for the full control effect.

For `CCc1cc(SCc2sc(-c3ccc(C(F)(F)F)cc3)nc2CN2CCN(c3ccc(OC)cc3)CC2)ccc1OCC(=O)O`, the Potency was 50.5 µM (active) in [1], 89.8 µM (active) in assay [2], 17.2 µM (active) in assay [3] and 19.5 µM (active) in assay [5]. For the same compound, in [4] (setting [10]), the activity change, positive = activation was -62.5% (inactive). The Potency result in assay [6] and in assay [7] was “inactive” in each case.

Take `Oc1cccc2cc3cccc(O)c3c(O)c12`: the Potency result in [1], in assay [2], in [8], in assay [5] and in assay [6] was “inactive” in each case.

`CCCN(CCC)C(=O)C(CCC(=O)OCCCN1CCN(CCOC(=O)Cc2c(C)n(C(=O)c3ccc(Cl)cc3)c3ccc(OC)cc23)CC1)NC(=O)c1ccccc1` (stereo not drawn): the Potency entry in [1], in assay [2], in assay [6] and in assay [7] was “inactive” in each case. The Potency in assay [3] was 29.8 µM (active). Also, the activity change, positive = activation in assay [4] (setting [10]) is -47.5% [at 42.5 µM] (inactive).

Take `Nc1nc2ccccc2n1Cc1ccc(F)cc1`: the Potency result in [1], in assay [2], in [8] and in [6] was “inactive” throughout.

`COc1ccc(CN2CCN(C(c3ccc(F)cc3)c3ccc(F)cc3)CC2)c(OC)c1OC`: the Potency result in assay [1] and in assay [6] was “inactive” each time. Also, the Potency in [3] was 13.3 µM (active); in assay [5] it was 16.9 µM (active).

Turning to `CNCc1cc(F)ccc1Oc1ccc(Cl)c(Cl)c1`, the Potency result in assay [1] and in assay [6] was “inactive” in each case. The Potency was 48.6 µM (active) in assay [3], 49 µM (active) in assay [8] and 43.6 µM (active) in [5]. Besides, the activity change, positive = activation in assay [4] (setting [10]) was -40.3% (inactive).

For `Oc1c(Cl)cc(Cl)c2cccnc12`, the values for the Potency in [1] and in [3] were 39.1 µM (active) and 9.44 µM (active), respectively. Besides, in assay [4] (setting [10]), the activity change, positive = activation is -66% [at 42.5 µM] (inactive). For the same compound, the Potency result in [8] and in assay [6] was “inactive” in each case.

In the case of `CCOC(=O)O[C@]1(C(=O)OCCl)CC[C@H]2[C@@H]3CCC4=CC(=O)C=C[C@]4(C)[C@H]3[C@@H](O)C[C@@]21C`, the Potency entry in [1], in assay [2], in [6] and in [7] was “inactive” in each case.

As to `CCCCCCCCOC(=O)c1ccc(O)cc1`, the Potency entry in [1], in assay [8], in [6] and in [7] was “inactive” each time. Also, the Potency in assay [2] was 89.5 µM (active) and 101 µM (active); in assay [5] it was 27.4 µM (active).

Turning to `O=C(Nc1cccc(Cl)c1)OCC#CCCl`, the Potency in assay [1] is 113 µM (active); in assay [3], 30.6 µM (active); in [8], 49 µM (active); in assay [5], 49 µM (active); in [7], 49 µM (active). Moreover, the Potency entry in assay [2] and in assay [6] was “inactive” in each case.

Take `C=C(C)C(=O)OCC(O)COc1ccc(C(C)(C)c2ccc(OCC(O)COC(=O)C(=C)C)cc2)cc1` (stereo not drawn): the Potency result in assay [1] and in assay [6] was “inactive” each time. The Potency is 27.3 µM (active) in [3], 19.5 µM (active) in [8] and 12.3 µM (active) in assay [5]. Also, in [4] (setting [10]), the activity change, positive = activation is -80.3% (inactive).

Consider `C=CC(=O)OCCn1c(=O)n(CCOC(=O)C=C)c(=O)n(CCOC(=O)C=C)c1=O`, for which the Potency in assay [1] was 25.3 µM (active); in assay [8] it was 21.9 µM (active); in [5], 11 µM (active); in assay [7], 19.5 µM (active). The Potency entry in [3] and in [6] was “inactive” throughout. Further, the activity change, positive = activation in assay [4] (setting [10]) was -78.2% (inactive).

Consider `O=C(NOCC1CC1)c1ccc(F)c(F)c1Nc1ccc(I)cc1Cl`, for which the Potency entry in assay [1] and in assay [6] was “inactive” in each case. For the same compound, the Potency in [3] is 11.9 µM (active); in assay [7], 0.535 µM (active). For the same compound, the activity change, positive = activation in assay [4] (setting [10]) was -59% [at 42.5 µM] (inactive).

With `N#CSc1ccc(N)c([N+](=O)[O-])c1`, the Potency entry in assay [1], in assay [6] and in [7] was “inactive” each time. The Potency was 43.5 µM (active) in assay [3] and 49.3 µM (active) in assay [5]. Besides, the activity change, positive = activation in assay [4] (setting [10]) is -63.3% (inactive).

In the case of `C[C@@H]1C[C@H]2[C@@H]3CCC4=CC(=O)C=C[C@]4(C)[C@@]3(Cl)[C@@H](O)C[C@]2(C)[C@@]1(OC(=O)c1ccco1)C(=O)CCl`, the Potency entry in assay [1], in assay [2], in [5] and in [6] was “inactive” in each case. The Potency in assay [3] was 13.3 µM (active). In assay [4] (setting [10]), the activity change, positive = activation is -51.1% [at 42.5 µM] (inactive).

In the case of `Nc1ccc2c3c(cccc13)-c1ccccc1-2`, the Potency entry in [1] and in [7] was “inactive” in each case. The Potency in assay [5] is 24.8 µM (active); in [6] it was 22.1 µM (active).

Consider `S=c1[nH]c2ccccc2s1`, for which the Potency result in [9], in [2], in assay [8], in assay [5], in assay [6] and in assay [7] was “inactive” throughout. Besides, in [3], the Potency was 54.5 µM (active). Further, in assay [4] (setting [10]), the activity change, positive = activation was -59.1% (inactive).

`C/C(=C(/OCCOc1ccc(Cl)cc1)c1ccc(Cl)cc1Cl)n1ccnc1`: the Potency result in assay [1], in [2] and in assay [6] was “inactive” each time.

With `O=Cc1cc(O)ccc1Br`, the Potency entry in assay [1], in assay [8], in assay [6] and in assay [7] was “inactive” each time.

On to `Cc1cc2c(cc1C(F)(F)F)N(C(=O)Nc1ccc(Oc3cccnc3C)nc1)CC2`, for which the Potency result in assay [9], in assay [8], in assay [6] and in [7] was “inactive” throughout. In addition, the Potency was 45.7 µM (active) in [2], 4.93 µM (active) in [3] and 4.97 µM (active) in assay [5].

Turning to `Cc1nc(-c2ccc3c(c2)CCN(CCC2CCC(NC(=O)/C=C/c4ccc(F)cc4)CC2)CC3)no1` (stereo not drawn), the Potency entry in assay [9], in assay [2], in assay [8], in assay [6] and in assay [7] was “inactive” each time.

In the case of `CCCCCCCCn1sc(Cl)c(Cl)c1=O`, the Potency result in [1] and in [6] was “inactive” each time. The Potency is 8 µM (active) in assay [2], 4.9 µM (active) in [8], 3.89 µM (active) in assay [5] and 6.92 µM (active) in assay [7].

Consider `Clc1ccc2cc3ccccc3cc2c1`, for which, in [9], the Potency was 30.9 µM (active). Further, the Potency result in assay [2], in assay [3], in assay [6] and in [7] was “inactive” each time.

On to `COC(=O)C1=C(C)NC(C)=C(C(=O)OCC(C)C)C1c1ccccc1[N+](=O)[O-]` (stereo not drawn), for which the Potency entry in assay [9] and in [6] was “inactive” throughout. Besides, the Potency in assay [2] was 127 µM (active) and inactive; in assay [3], 12.2 µM (active) and 21.1 µM (active); in assay [8], 49 µM (active); in [5], 21.9 µM (active). Besides, the figures for the activity change, positive = activation in [4] (at 42.5 µM (top of the series)) and in assay [4] (at 92.4 µM (top of the series)) were -46.2% (inactive) and -62.2% (inactive), respectively.

On to `NC(=O)N1C(=O)C(C(=O)c2cc(Cl)cs2)c2cc(F)c(Cl)cc21` (stereo not drawn), for which the Potency entry in [1], in assay [3], in [5] and in assay [6] was “inactive” in each case.
